Measured values as given in the supplement of paper PMC12350171.
Counter-ions that a name gives are not always drawn. Values without a mark were called inactive.

Tests used:
Settings in all cases: 20 µM
[1] = tested on: Salmonella enterica typhimurium; test: growth AUC normalised to DMSO control (fraction of control); higher = less growth inhibition, active = hit call of the paper
How it was run: (§1)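 After two anaerobic passages, pathogens were added at a starting OD578 of 0.01 to pre-reduced mGAM plates holding compound at 20 μM with 1% DMSO; hemin and NAD were supplemented for Haemophilus parainfluenzae. Sealed with breathable membranes, plates were read at OD578 hourly for 24 h, in three biological replicates. The trapezoidal rule, applied up to the exponential-to-stationary transition, gave the growth-curve AUC, which was normalised to DMSO controls on the same plate.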

Shigella flexneri = test: as above
How it was run: as §1

Vibrio cholerae = test: as above
How it was run: as §1

[2] = tested on: Yersinia pseudotuberculosis; test: as above
How it was run: as §1

P. vulgatus RND KO = test: growth AUC normalised to DMSO control (median) (fraction of control); higher = less growth inhibition, active = hit call of the paper
How it was run: (§2)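 Area under the growth curve, calculated by the trapezoidal rule up to entry into stationary phase, was normalised to vehicle wells on the same plate. Strains had been passaged twice overnight without oxygen and then grown in mGAM in 96-well plates from OD578 0.01, each with an approved-drug library compound at 20 μM in 1% DMSO. OD578 was read hourly over 24 h in an anaerobic incubator, and the median of three biological replicates is given.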

P. vulgatus WT = test: as above
How it was run: as §2

[3] = tested on: S. enterica typhimurium WT; test: as above
How it was run: as §2

[4] = tested on: S. enterica typhimurium tolC KO; test: as above
How it was run: as §2
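For growth AUC normalised to DMSO control (median) in this document: active when median AUC fell below 0.1.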

SMILES | growth AUC normalised to DMSO control [1] | growth AUC normalised to DMSO control (Shigella flexneri) | growth AUC normalised to DMSO control (Vibrio cholerae) | growth AUC normalised to DMSO control [2] | growth AUC normalised to DMSO control (P. vulgatus RND KO) | growth AUC normalised to DMSO control (P. vulgatus WT) | growth AUC normalised to DMSO control [3] | growth AUC normalised to DMSO control [4]
CCN1CCCC(OC(=O)C(c2ccccc2)c2ccccc2)C1 (stereo not given) [Piperidolate hydrochloride] | 1.01 | 1.02 | 1.03 | 0.967 | 1.03 | 1.04 | 0.998 | 0.976
N[C@@H](C(=O)N[C@@H]1C(=O)N2C(C(=O)O)=C(Cl)CS[C@H]12)c1ccccc1 [Cefaclor hydrate] | 0.492 (active) | 0.153 (active) | 1.03 | 0.209 (active) | 1.04 | 1.05 | 1.07 | 1.01
CC(C)(C(=O)c1cccnc1)c1cccnc1 [Metyrapone] | 0.996 | 0.992 | 0.965 | 0.989 | 0.996 | 0.981 | 1 | 0.996
COc1cc(C)c(/C=C/C(C)=C/C=C/C(C)=C/C(=O)O)c(C)c1C [Acitretin] | 0.995 | 1.02 | 0.985 | 0.99 | 0.944 | 0.956 | 1 | 0.998
CC(=O)NS(=O)(=O)c1ccc(N)cc1 [Sulfacetamide sodic hydrate] | 1 | 1.01 | 0.988 | 0.998 | 1.01 | 1.05 | 1.01 | 0.997
Cc1scc2c1N(C(=O)CN1CCN(C)CC1)c1ccccc1NC2=O [Telenzepine dihydrochloride] | 1.02 | 1.01 | 1.01 | 0.993 | 0.995 | 0.983 | 1.01 | 0.999
COc1cc(-c2ccc(=O)[nH]n2)ccc1OC(F)F [Zardaverine] | 0.99 | 0.999 | 0.955 | 0.998 | 1 | 1.02 | 0.995 | 0.997
CC(C)NCC(O)c1ccc(NS(C)(=O)=O)cc1 (stereo not given) [Sotalol hydrochloride] | 1 | 1.06 | 1.04 | 1.02 | 1.02 | 1.06 | 1.01 | 0.998
CNCCCC12CCC(c3ccccc31)c1ccccc12 [Maprotiline hydrochloride] | 1 | 0.999 | 0.942 | 1.01 | 0.947 | 0.985 | 0.997 | 0.982
Nc1ccc(S(=O)(=O)c2ccc(N)cc2)cc1 [Dapsone] | 0.982 | 0.994 | 0.988 | 1 | 1.01 | 1 | 1 | 0.994
CN1CCN(CCCN2c3ccccc3Sc3ccc(Cl)cc32)CC1 [Prochlorperazine dimaleate] | 1.01 | 1.02 | 0.947 | 1 | 1.01 | 0.981 | 0.996 | 0.892
C#C[C@]1(O)CC[C@H]2[C@@H]3CCC4=CC(=O)CC[C@@H]4[C@H]3CC[C@@]21CC [(D-) Norgestrel] | 0.98 | 0.938 | 0.961 | 0.979 | 0.989 | 0.974 | 0.998 | 1
COc1ccc(C(=O)NCc2cccnc2)cc1C(=O)NCc1cccnc1 [Picotamide monohydrate] | 0.989 | 0.968 | 0.992 | 0.984 | 1 | 1.01 | 0.995 | 0.998
Cc1c(OCC(F)(F)F)ccnc1C[S+]([O-])c1nc2ccccc2[nH]1 (stereo not given) [Lansoprazole] | 1 | 1 | 0.941 | 0.994 | 0.984 | 0.973 | 1 | 0.852
NS(=O)(=O)c1cc2c(cc1Cl)N=CNS2(=O)=O [Chlorothiazide] | 1.01 | 0.998 | 1.02 | 1.01 | 1.03 | 1.07 | 1.01 | 1.01
OCC(O)CN1CCN(c2ccccc2)CC1 (stereo not given) [Dropropizine] | 1.02 | 1.06 | 1.04 | 1.01 | 1.05 | 1.06 | 0.991 | 0.981
Cc1cn[nH]c1 [Fomepizole] | 0.996 | 0.992 | 0.977 | 0.996 | 0.978 | 0.985 | 0.993 | 0.997
CCC(C)(CN(C)C)OC(=O)c1ccccc1 (stereo not given) [Amyleine hydrochloride] | 0.992 | 0.989 | 0.989 | 1.01 | 0.995 | 1.01 | 0.983 | 1.01
CCN(CC)CCOCCOC(=O)C1(c2ccccc2)CCCC1 [Carbetapentane citrate] | 0.995 | 1 | 1 | 1 | 1.01 | 1.01 | 0.995 | 0.992
CN(C)CCCOc1nn(Cc2ccccc2)c2ccccc12 [Benzydamine hydrochloride] | 1 | 0.958 | 0.892 | 0.991 | 0.993 | 1.01 | 0.988 | 0.959
CCN(CC)CCNc1ccc(CO)c2sc3ccccc3c(=O)c12 [Hycanthone] | 0.936 | 0.984 | 0.879 | 0.991 | 0.994 | 0.96 | 0.993 | 0.163
CC(=O)N(CC(C)C(=O)O)c1c(I)cc(I)c(N)c1I (stereo not given) [Iocetamic acid] | 0.985 | 0.948 | 0.939 | 0.99 | 0.984 | 0.974 | 0.989 | 0.988
COc1cc(C(=O)NCc2ccc(OCCN(C)C)cc2)cc(OC)c1OC [Trimethobenzamide hydrochloride] | 1.02 | 1.01 | 1.05 | 1.02 | 1.02 | 1.05 | 0.999 | 1.01
Cn1c(=O)c2c(ncn2CC(O)CO)n(C)c1=O (stereo not given) [Diprophylline] | 0.986 | 0.996 | 0.971 | 1 | 1 | 0.989 | 0.991 | 0.998
CCN(CC)C(=O)c1ccc(O)c(OC)c1 [Ethamivan] | 0.981 | 1.03 | 1.03 | 1 | 1.04 | 1.06 | 1.01 | 1.01
CCS(=O)(=O)CCn1c([N+](=O)[O-])cnc1C [Tinidazole] | 1.01 | 0.99 | 1 | 0.971 | 0.0183 (active) | 0.0185 (active) | 1 | 0.995
Cc1c(Cl)cccc1Nc1ncccc1C(=O)O [Clonixin lysinate] | 1 | 0.989 | 0.94 | 1 | 0.979 | 1 | 1.02 | 0.954
COC(=O)C1=C(C)NC(C)=C(C(=O)OCC(C)C)C1c1ccccc1[N+](=O)[O-] (stereo not given) [Nisoldipine] | 1.01 | 1 | 1.01 | 0.991 | 0.945 | 0.981 | 1.01 | 0.95
CC(C)(C)NC[C@H](O)COc1nsnc1N1CCOCC1 [Timolol maleate salt] | 0.981 | 1.01 | 1.01 | 0.987 | 1.01 | 1.01 | 0.999 | 0.999
CN1CCN2c3ncccc3Cc3ccccc3C2C1 (stereo not given) [Mirtazapine] | 0.995 | 1.01 | 1.01 | 1 | 1.03 | 1.02 | 1 | 0.997
